LASV entry inh: Lassa virus entry inhibition | Lassa virus pseudotype entry inhibition, cell reporter | Potency, µM (highest dose often 37.9 µM), for the others: at the highest dose activity change, negative = inhibition, usual class: inhibitors | actives 1.2% (n = 300,000) | AID 540256; calls by dose curve; tested in HEK293 cells; note: nearly all actives have a fitted effect of over 50% in size
HCV inhibitor: HCV inhibition; Huh7.5.1 HCVcc-Cre infection, luciferase reporter, 44 h; Potency, µM (series often up to 41.8 µM), without a hit: at the highest dose activity change, negative = inhibition, hits mostly inhibitors; actives 3.4% (n = 340,000); AID 651820
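HCVcc-Cre virus at an moi near 0.5 was added right after compound to cells cultured 4 h from seeding (1,000 cells/well). Luciferase activity was determined 44 h later, 15 min after substrate addition at RT.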
Sm TGR block: blocks Schistosoma mansoni thioredoxin glutathione reductase; Potency, µM (series often up to 114 µM), for the others: at the highest dose activity change, negative = inhibition, usual class: inhibitors; purified TGR, DTNB reduction, TNB absorbance 405 nm; actives 3% (n = 360,000); AID 485364; Q962Y6; note: nearly all actives have a fitted effect of over 60% in size
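First, TGR (20 nM dispensed) and NADPH were mixed with compound. Second, a 15 min room-temperature incubation followed. Third, further NADPH and then DTNB were added to start the reaction. Finally, TNB absorbance was monitored kinetically.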
FMDV antiviral: blocks foot and mouth disease virus | FMDV antiviral cell-based qHTS | Potency, µM (top dose mostly 57.9 µM), for the others: at the highest dose activity change, negative = inhibition, hits mostly inhibitors | actives 1.2% (n = 410,000) | AID 1159524; calls by dose curve; tested in HEK293T cells; note: read-out not given here; nearly all actives have a fitted effect of over 45% in size
RE007 growth inh: less growth of the S. pombe RE007 Vpr strain. S. pombe RE007 Vpr strain, BacTiter-Glo ATP luminescence, 24 h. Potency, µM (series often up to 92.2 µM), for inactives: at the top dose activity change, negative = less growth, usual class: inhibitors. actives 0.21% (n = 360,000). AID 651644; active = well fitted falling curve with a large enough effect; inconclusive = small, poorly fitted or top-dose-only effect; inactive = no such curve, though single readings can be large or run the other way; note: nearly all actives have a fitted effect of over 50% in size
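Fission yeast strain RE007, carrying one chromosomally integrated HIV-1 vpr copy, was seeded at OD 0.01 in PMG+AL medium with 23 nL pinned compound. After 24 h at 30 °C and 99% humidity, viability was read by BacTiter-Glo luminescence.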
MARV entry inh: Marburg virus entry inhibition | Marburg virus pseudotyped entry inhibition, cell reporter | AID 540276 | actives 1.8% (n = 300,000) | Potency, µM (doses to about 37.8 µM), inactives show at the highest dose activity change, negative = inhibition, usual class: inhibitors; calls by dose curve; tested in HEK293 cells
An asterisk follows results filed as active; ? = inconclusive; . = no result shown; [ ] = remark or other dose. Most compounds without a hit are left out; they make up all but 7.2% or so of the library. Unless noted, calls come from the whole dose curve; as a rule, active = well fitted curve in the direction sought with a large enough effect; inconclusive = small, poorly fitted or top-dose-only effect, or another doubt; inactive = no such curve, though single readings can be large; an effect the other way counts as inactive or inconclusive. % is set by controls: 0 for no effect and ±100 for the full control effect; potency is the fitted concentration of half-maximal effect.

SMILES	LASV entry inh	HCV inhibitor	Sm TGR block	FMDV antiviral	RE007 growth inh	MARV entry inh
O=C1c2ccccc2C(=O)N1CC(=O)N1c2ccccc2Sc2ccc(C(F)(F)F)cc21	0%	12%	-4%	4%	8%	12%
CCN1C(=O)/C(=C2\C=CC3=C(CCCC3)N2CC)SC1=S	.	.	.	.	.	-7%
CC1(C)COCN1S(=O)(=O)c1ccc(C(=O)Nc2nnc(-c3ccc(Cl)s3)o2)cc1	?	2µM*	0%	?	-20%	6.3µM*
Cc1ccc(OCc2nnc(SCC(=O)Nc3cccc4ccccc34)n2-c2ccccc2)cc1	?	?	2%	-24%	-1%	13µM*
O=C(/C=C/c1ccc(S(=O)(=O)NCc2ccco2)cc1)NCc1ccccc1Cl	?	?	-9%	-23%	1%	?
COc1ccc(CC2S/C(=N/N=C/c3ccc(O)cc3)NC2=O)cc1 (stereo unspecified)	1.5µM*	?	-3%	8%	39%	8%
Cc1ccccc1NC(=O)C(=Cc1ccc(C(=O)O)cc1)C(=O)Nc1ccccc1C	?	?	-8%	5.6µM*	28%	?
COc1ccc(OC)c(Nc2c3ccccc3nc3ccccc23)c1	?	?	-15%	?	1%	6.3µM*
CCOC(=O)c1ccccc1NC(=O)CSc1cn(CC(=O)N2CCCCC2)c2ccccc12	4%[46.1 µM]	.	0%	-12%	.	.
CCOc1ccc(CCNC(=O)C2CCCN(c3nnc(C)c4c(C)n(-c5ccccc5)nc34)C2)cc1 (stereo unspecified)	-15%[46.1 µM]	.	-1%	-16%	.	.
O=S(=O)(NCCc1csc(-c2ccc(F)cc2)n1)c1ccc(Cl)cc1	2%[46.1 µM]	.	5%	0%	.	.
CCCCN1C(=O)C(CC(=O)NCCN2CCOCC2)CC(C(=O)N2CCCCCC2)=C1C (stereo unspecified)	.	.	.	-15%	3%	.
CCS(=O)(=O)C1=NN2C(=N)/C(=C\c3ccc(OC(=O)c4ccco4)cc3)C(=O)N=C2S1	.	27%	35µM*	-3%	18%	.
COc1ccccc1N1CCN(Cc2ccc(OC)c(OC)c2OC)CC1	-11%	-12%	5%	-12%	11%[3.69 µM]	?
COc1ccc(OC)c(NC(=O)c2ccc(-c3nc(CSc4ccccc4)c(C)o3)cc2)c1	3%[46.1 µM]	.	-23%	?	.	.
COc1ccc(C2C(C#N)=C(N)Oc3n[nH]c(C)c32)cc1CSc1ccccn1 (stereo unspecified)	7%	1%	-12%	-22%	-12%	-8%
COCCNc1nc(-c2cc(-c3ccccc3)on2)cc(C(C)C)n1	.	10µM*	-3%	-16%	-13%	.
O=C(c1ccc2c(c1)C(=O)N(CCCO)C2=O)c1ccc2c(c1)C(=O)N(CCCO)C2=O	-1%	5%	4%	-10%	-11%	10%
COc1cccc(C(c2sc3nc(-c4ccco4)nn3c2O)N2CCN(c3ccccc3F)CC2)c1 (stereo unspecified)	6%[46.1 µM]	.	9%	10%	.	.
OCCCNc1cc(-c2ccnc(Nc3cccc(Cl)c3)n2)ccn1	.	2µM*	25%	?	-10%	.
CCOC(=O)c1c(-c2ccccc2)csc1NC(=O)CSc1ccccc1	?	-16%	-12%	-2%	17%	?
COC(=O)c1ccc(NC(=O)CCc2nnc3ccc(N4CCC5(CC4)OCCO5)nn23)cc1	-17%[46.1 µM]	6%	-8%	28µM*	11%	8%[46.1 µM]
CCOc1cc(-c2nnc(SCC(=O)NCc3ccccc3)nc2-c2ccc(OC)c(OCC)c2)ccc1OC	?	.	5%	-7%	.	.
CCOC(=O)c1c(-c2ccccc2)csc1NC(=O)CSc1nnnn1C	?	7.1µM*	-10%	?	-17%	?

Assay outcomes as filed in PubChem.
